Source: PubChem BioAssay (NCI)
This is part of a sample that, as a whole, favours compounds with a hit. Of some 79,000 tested, about 15% had one in any assay. Rule as the data show it: active = growth inhibition above about 70%; inactive = the rest. Where a SMILES comes first, the peptide text is derived from it. [ ]: non-standard residue; d: D form. The star is where a group is joined. ξ: configuration not given here. Tos = Cc1ccc(S(=O)(=O)*)cc1; ξY = NC(Cc1ccc(O)cc1)C(=O)O

Key:
[1] = NCI Yeast Anticancer Drug Screen. Data for the rad50 strain (AID 155);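 also: 0% = growth of vehicle-only cultures of the same strain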; details: S. cerevisiae rad50 strain growth inhibition; at 50.0 µM; hits give high values
In short: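 Readout: growth inhibition relative to vehicle-treated cultures. Compound exposure was carried out in a genetically defined yeast strain deficient in DNA damage repair.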

[2] = NCI Yeast Anticancer Drug Screen. Data for the mec2-1 strain (AID 157); details: S. cerevisiae mec2-1 strain, at 50.0 µM, hits give high values
In short: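 Growth inhibition is read against vehicle-treated controls after compound exposure of the mec2-1 yeast strain, which is defective in DNA damage repair or cell cycle control.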

[3] = NCI Yeast Anticancer Drug Screen. Data for the sgs1 mgt1 strain (AID 161);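 also: 0% = growth of cultures given vehicle only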; details: S. cerevisiae sgs1 mgt1 strain, at 50.0 µM, hits give high values
In short: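 Compounds are added to genetically altered yeast, and growth is compared with cultures given vehicle alone to give percent inhibition.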

[4] = NCI Yeast Anticancer Drug Screen. Data for the cln2 rad14 strain (AID 165);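 also: 0% = growth equal to vehicle treated cultures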; details: S. cerevisiae cln2 rad14 strain, at 50.0 µM, hits give high values
In short: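 Growth inhibition, relative to vehicle-treated controls, is the read-out. The test organism is a yeast strain with defined genetic alterations, cln2 rad14.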

[5] = NCI Yeast Anticancer Drug Screen. Data for the bub3 strain (AID 167); details: S. cerevisiae bub3 mutant strain, at 50.0 µM, hits give high values
In short: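 Readout: yeast growth inhibition, expressed relative to vehicle-only wells. The test organism is a mutant strain from a panel with lesions in DNA repair or checkpoint genes.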

[6] = NCI Yeast Anticancer Drug Screen. Data for the mlh1 rad18 strain (AID 175); details: S. cerevisiae mlh1 rad18 strain growth inhibition; at 50.0 µM; hits give high values
In short: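 Cells of a genetically altered yeast strain, deficient in DNA damage repair, were treated with compound. Their growth was then compared with that of vehicle-treated cultures to give inhibition.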

Measured: growth inhibition

O=c1[nH]c(C(Cl)(Cl)Cl)nc2ccc(Cl)cc12
inactive: [1] -0.3% | [2] 8.6% | [3] -1.95% | [4] 11.8% | [5] -10.1% | [6] -12.1%

O=[N+]([O-])c1ccccc1N=NNc1ccccc1[N+](=O)[O-]
inactive: [1] 9.65% | [2] -4% | [3] 1.9% | [4] -26.6% | [5] 3.1% | [6] 3%

Nc1ccc2ncc(NCc3ccc(F)cc3)nc2c1
inactive: [1] -4% | [2] -25.9% | [3] -25.6% | [4] 18.1% | [5] 3.4% | [6] 5.15%

C/C(=C\O[Si](C)(C)C)c1ccccc1
inactive: [1] 37.6% | [2] 23.9% | [3] 12.4% | [4] 7.6% | [5] -11.2% | [6] 41.1%

CC(=O)Oc1ccc(C2OC(=O)c3ccccc3N2C(C)=O)cc1 (stereo not given)
inactive: [1] 4.05% | [2] 27.6% | [3] 12.7% | [4] -6.3% | [5] 34.6% | [6] 26.9%

Cc1ccc(NC(=O)C(=O)Cc2cccc[n+]2[O-])cc1C
inactive: [1] 25.4% | [2] 13.1% | [3] -4.1% | [4] 12.2% | [5] 9.05% | [6] -6.1%

C=CC(=O)NC1CCCCC1
inactive: [1] -8.9% | [2] -10.9% | [3] -19.8% | [4] -8.9% | [5] -6.8% | [6] -22.4%

NC1=C(O)C(=O)C(c2ccc(C3OC(N)=C(O)C3=O)cc2)O1 (stereo not given)
inactive: [1] -8.15% | [2] -17.6% | [3] -18.6% | [4] -0.3% | [5] -27.6% | [6] -3.5%

O=P(O)(O)OP(=O)(O)OCC1OC(n2cnc3c(=S)nc[nH]c32)C(O)C1O (stereo not given)
inactive: [1] -2.65% | [2] 3.5% | [3] -5% | [4] -9.2% | [5] 3.55% | [6] 2.85%

COC(=O)C(Cc1ccc(O)cc1)NC(=O)CNS(=O)(=O)c1ccc(C)cc1 (stereo not drawn) (Tos-Gly-[ξY]-OMe)
inactive: [1] 35.8% | [2] -4.1% | [3] 19.9% | [4] 10.9% | [5] -1.2% | [6] 8.4%

Cn1nc(NC(=O)c2cc(N)nn2C)cc1C(=O)Nc1ccc2cc(S(=O)(=O)O)cc(S(=O)(=O)O)c2c1
inactive: [1] -14.1% | [2] -16.7% | [3] -10.3% | [4] 7.65% | [5] 13.7% | [6] -3%

Cc1cccc(Cl)c1N=Nc1c(C)nn(C(N)=S)c1C
inactive: [1] 29.8% | [2] 8.75% | [3] 38% | [4] -33% | [5] -0.55% | [6] 17.1%

COc1ccc2oc(=N)c(C(N)=S)cc2c1
inactive: [1] 28% | [2] 24.2% | [3] -3.45% | [4] 16.8% | [5] 7.9% | [6] -2.95%

CC(=O)OCOC(=O)CN(CC(=O)OCOC(C)=O)Cc1cc2c(cc1OC(C)=O)Oc1cc(OC(C)=O)c(CN(CC(=O)OCOC(C)=O)CC(=O)OCOC(C)=O)cc1C21OC(=O)c2ccccc21
inactive: [1] 14.1% | [2] 9.1% | [3] 15.2% | [4] 14.8% | [5] -5% | [6] 35.1%

COc1cc(/C=C/c2ccc([N+](=O)[O-])cc2[N+](=O)[O-])ccc1O
inactive: [1] 24.3% | [2] 8.5% | [3] 28.6% | [4] 19.1% | [5] 9.25% | [6] 25.9%

CN1CCN(c2c3c(nc4ccccc24)CCCC3)CC1
inactive: [1] -6.45% | [2] 2% | [3] -2.4% | [4] -40.2% | [5] -10.3% | [6] -22%

CC(C)(C)n1nc(C2CC2)cc1NC(=O)Nc1ccc(Cl)cc1
inactive: [1] -0.55% | [2] -8.25% | [3] -8.55% | [4] 8.85% | [5] -2.55% | [6] 2.4%

CCC(S)(C(N)=O)c1ccccc1 (stereo not given)
inactive: [1] 3% | [2] -10.4% | [3] -7.55% | [4] -26.8% | [5] -4.8% | [6] -18.2%

C=Cc1nnnn1C
inactive: [1] 7.45% | [2] 16.2% | [3] -5.85% | [4] 10.3% | [5] 10.4% | [6] 10.8%

CCOC(=O)C(=CNc1ccc2c(c1)OCO2)C(=O)OCC
inactive: [1] 4.95% | [2] -11.2% | [3] 28.2% | [4] 4.65% | [5] 49.4% | [6] 14.8%

COc1ccc2c3c([nH]c2c1)CCN(Cc1ccccc1)C3
inactive: [1] -31.1% | [2] -21.6% | [3] 13.8% | [4] 19.6% | [5] 15.2% | [6] 1.1%

CCN(Cc1cccc(S(=O)(=O)O)c1)c1ccc(C(=C2C=CC(=[N+](C)C)C=C2)c2ccc(N(C)C)cc2)c(S(=O)(=O)O)c1
inactive: [1] 8.35% | [2] 54.8% | [3] 28.1% | [4] -8.55% | [5] 11.9% | [6] 26.4%

O=C1CCC(=O)N2CCCCN12
inactive: [1] -4.7% | [2] -12.4% | [3] 11% | [4] 18.6% | [5] 22.5% | [6] 13.1%

COC1OC(CO)C(O)C(NC(=O)OCc2ccccc2)C1O (stereo not given)
inactive: [1] 2.6% | [2] -1.7% | [3] 3.05% | [4] -46.1% | [5] 1.1% | [6] -13.4%

CC(=O)/C(=C\c1ccc([N+](=O)[O-])cc1)C(=O)CCN(C)C
inactive: [1] 5.25% | [2] 28.1% | [3] 34.9% | [4] -5.3% | [5] 13.4% | [6] -41.2%

Cc1ccc(S(=O)(=O)CN2CCC(=O)c3ccccc32)cc1
inactive: [1] 20.4% | [2] 12.6% | [3] -6.4% | [4] 11.4% | [5] 15.4% | [6] 0.25%

O=C(OCC1OC(Br)CC(OC(=O)c2ccc([N+](=O)[O-])cc2)C1OC(=O)c1ccc([N+](=O)[O-])cc1)c1ccc([N+](=O)[O-])cc1 (stereo not given)
inactive: [1] 6.9% | [2] 9.95% | [3] 18.1% | [4] -22.4% | [5] -8.95% | [6] 35.5%

CCC1CC/C(=N\Nc2ccc([N+](=O)[O-])cc2[N+](=O)[O-])c2ccc3c(C)ccc(C)c3c21 (stereo not given)
inactive: [1] -1% | [2] 7.25% | [3] -8.7% | [4] -14.2% | [5] -2.5% | [6] 6.8%

COC(=O)C1OC(O[C@H]2CC[C@]3(C)[C@H]4CC=C5[C@@H]6CC(C)(C)CC[C@]6(C(=O)OC)CC[C@@]5(C)[C@]4(C)CC[C@H]3C2(C)C)C(O)C(O)C1O (stereo not given in full)
inactive: [1] 5.45% | [2] -8.4% | [3] 2.05% | [4] 5.85% | [5] 23.6% | [6] 15.1%

O=C(c1ccccc1Br)C(F)(F)F
inactive: [1] -2.6% | [2] -19.5% | [3] -18.4% | [4] -17.5% | [5] -43.9% | [6] -3.8%

CCN(CC)CCOc1ccc(OC)cc1
inactive: [1] -8.7% | [2] -0.6% | [3] -9.55% | [4] -35.2% | [5] -5.2% | [6] -0.8%

CCC(C(O)c1ccc(Cl)cc1)[N+](=O)[O-] (stereo not given)
inactive: [1] 29.9% | [2] 21.7% | [3] 35.9% | [4] 3.05% | [5] 4.65% | [6] 43.7%

O=c1cccc2c3ccccc3ccn12
inactive: [1] 22.9% | [2] 7% | [3] 15.3% | [4] 12.3% | [5] 15.3% | [6] 13.5%

[O-]c1on[n+](-c2ccccc2)c1CN1CCOCC1
inactive: [1] -8.2% | [2] -8.35% | [3] -9.9% | [4] -45% | [5] 8.1% | [6] -3.05%

C[n+]1cccc(/C=C/c2ccc3cccc(O)c3n2)c1
inactive: [1] 4% | [2] -3.75% | [3] -12.7% | [4] -2.65% | [5] -42.4% | [6] 8.35%

O=C(O)C1=C/C(=C\C=[N+]2c3cc(O)c(OC4OC(CO)C(O)C(O)C4O)cc3CC2C(=O)[O-])CC(C(=O)O)N1 (stereo not given)
inactive: [1] -10.4% | [2] -3.75% | [3] 12.2% | [4] -26.1% | [5] 5.8% | [6] 6%

c1ccc(C2OC(c3ccccc3)c3ccccc32)cc1 (stereo not given)
inactive: [1] 7.55% | [2] -6.8% | [3] 12.4% | [4] -2.05% | [5] 24.1% | [6] 12.2%

COC1/C=C/OC2(C)Oc3c(C)c(O)c4c(O)c(c(/C=N/OC/C=C(\C)CCC=C(C)C)c(O)c4c3C2=O)NC(=O)C(C)=C/C=C/C(C)C(O)C(C)C(O)C(C)C(OC(C)=O)C1C (stereo not given)
inactive: [1] -0.15% | [2] -0.5% | [3] -2.65% | [4] -10.9% | [5] -8.95% | [6] 30.4%

C=C(C)Cc1cc(C(CC)C(CC)c2ccc(O)c(CC(=C)C)c2)ccc1O (stereo not given)
inactive: [1] 18.6% | [2] 20.4% | [3] 47.2% | [4] 34.3% | [5] 6.25% | [6] 46%

CCOC(=O)c1cn(C)c2c1C(=O)C(C(=O)OCC)CCN2C(=O)OCC (stereo not given)
inactive: [1] -1.5% | [2] 9.15% | [3] -11.8% | [4] 8.95% | [5] 1% | [6] -19.6%
